Experiment in all cases: DAPPL (digital affinity profiling via proximity ligation, sequencing); 10 mM Tris-HCl pH 7.5, 50 mM NaCl, 1 mM DTT, 4% glycerol, room temperature, 30 min; GST-TFs on glutathione beads, 16-mer random dsDNA library, 0.1% formaldehyde crosslink after washing; high values mean tight binding
One test concerns the target T1, FEV (Homo sapiens, UniProt Q99581 1-238).
T1 sequence: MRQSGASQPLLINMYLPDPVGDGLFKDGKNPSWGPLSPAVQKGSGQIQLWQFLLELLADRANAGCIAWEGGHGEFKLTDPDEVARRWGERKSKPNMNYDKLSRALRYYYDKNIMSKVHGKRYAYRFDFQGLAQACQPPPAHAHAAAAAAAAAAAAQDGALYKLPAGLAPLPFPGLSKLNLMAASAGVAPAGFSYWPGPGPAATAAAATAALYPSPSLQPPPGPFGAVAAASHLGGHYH
The conditions noted are these: protein: recombinant; tags: N-terminal GST; dsDNA, one strand shown. In outline: (§1)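 In yeast, human transcription factors were expressed with a GST fusion, then pulled down on glutathione beads and given DNA barcodes. Pooled with a tag-only sample, they were exposed to 200 nmole of a 16-mer random double-stranded DNA library (Tris/NaCl/DTT/glycerol buffer, room temperature, 30 min), washed, crosslinked with 0.1% formaldehyde, proximity-ligated using BsaI/T4 ligase for 1 h at 37 °C, PCR-amplified and read on an Illumina NextSeq500. Each hexamer's frequency of reads for a factor, divided by the matching frequency for the tag-only sample, gives the binding signal.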

The next test deals with ETV5 (Homo sapiens, UniProt P41161 1-510). The conditions noted are these: protein: recombinant; tags: N-terminal GST; dsDNA, one strand shown. In short, it runs like this: as §1
Chain of ETV5 (P41161 whole entry): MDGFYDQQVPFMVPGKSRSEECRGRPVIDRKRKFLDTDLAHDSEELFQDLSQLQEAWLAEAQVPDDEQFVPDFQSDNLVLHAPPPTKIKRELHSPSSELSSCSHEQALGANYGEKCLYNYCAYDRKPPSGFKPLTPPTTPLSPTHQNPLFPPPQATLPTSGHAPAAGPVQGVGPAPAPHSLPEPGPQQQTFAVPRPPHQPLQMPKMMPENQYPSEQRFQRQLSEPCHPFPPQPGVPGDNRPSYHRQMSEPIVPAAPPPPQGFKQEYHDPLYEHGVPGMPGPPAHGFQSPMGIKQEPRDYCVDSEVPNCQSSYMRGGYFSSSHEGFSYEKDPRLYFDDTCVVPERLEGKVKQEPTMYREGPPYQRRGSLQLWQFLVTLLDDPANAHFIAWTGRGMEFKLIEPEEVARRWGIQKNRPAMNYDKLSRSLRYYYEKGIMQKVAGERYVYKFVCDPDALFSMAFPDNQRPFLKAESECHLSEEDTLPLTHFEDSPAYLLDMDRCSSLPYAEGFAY
The target in another test is HSF1 (Homo sapiens, UniProt Q00613 1-529). The conditions noted are these: protein: recombinant; tags: N-terminal GST; chain copies: 3; dsDNA, one strand shown. In outline:
as §1

The next test concerns the target T2, SPIC (Homo sapiens, UniProt Q8N5J4 1-248).
T2 sequence: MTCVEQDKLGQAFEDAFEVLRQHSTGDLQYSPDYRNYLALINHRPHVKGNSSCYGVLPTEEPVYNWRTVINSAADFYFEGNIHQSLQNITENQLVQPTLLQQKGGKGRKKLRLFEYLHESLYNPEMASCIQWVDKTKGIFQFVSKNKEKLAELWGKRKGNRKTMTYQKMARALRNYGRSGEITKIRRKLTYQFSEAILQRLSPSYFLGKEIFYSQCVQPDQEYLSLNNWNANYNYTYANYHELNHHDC
The conditions noted are these: protein: recombinant; tags: N-terminal GST; dsDNA, one strand shown. In short, it runs like this: as §1

The target of another test is ELF4 (Homo sapiens, UniProt Q99607 1-663). The conditions noted are these: protein: recombinant; tags: N-terminal GST; dsDNA, one strand shown. In outline: as §1
Chain of ELF4 (Q99607 whole entry): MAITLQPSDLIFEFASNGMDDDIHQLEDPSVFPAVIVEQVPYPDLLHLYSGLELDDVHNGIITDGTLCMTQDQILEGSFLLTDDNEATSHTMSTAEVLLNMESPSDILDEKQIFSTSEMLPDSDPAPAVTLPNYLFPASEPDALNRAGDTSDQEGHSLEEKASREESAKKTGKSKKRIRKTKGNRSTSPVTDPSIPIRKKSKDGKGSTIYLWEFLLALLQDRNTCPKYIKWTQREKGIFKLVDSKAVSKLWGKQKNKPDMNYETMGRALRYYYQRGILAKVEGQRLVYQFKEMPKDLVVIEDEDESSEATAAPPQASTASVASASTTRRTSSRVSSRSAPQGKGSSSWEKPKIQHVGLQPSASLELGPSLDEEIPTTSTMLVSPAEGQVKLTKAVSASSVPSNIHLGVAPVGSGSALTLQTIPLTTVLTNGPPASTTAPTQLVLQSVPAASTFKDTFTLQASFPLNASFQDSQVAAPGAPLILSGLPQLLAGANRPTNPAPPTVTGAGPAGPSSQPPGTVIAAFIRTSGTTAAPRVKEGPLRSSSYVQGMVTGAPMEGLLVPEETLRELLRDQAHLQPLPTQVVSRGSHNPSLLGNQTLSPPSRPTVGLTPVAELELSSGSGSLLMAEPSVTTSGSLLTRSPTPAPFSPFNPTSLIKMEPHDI
A further test addresses T3, ELK4 (Homo sapiens, UniProt P28324-2 1-405).
T3 sequence: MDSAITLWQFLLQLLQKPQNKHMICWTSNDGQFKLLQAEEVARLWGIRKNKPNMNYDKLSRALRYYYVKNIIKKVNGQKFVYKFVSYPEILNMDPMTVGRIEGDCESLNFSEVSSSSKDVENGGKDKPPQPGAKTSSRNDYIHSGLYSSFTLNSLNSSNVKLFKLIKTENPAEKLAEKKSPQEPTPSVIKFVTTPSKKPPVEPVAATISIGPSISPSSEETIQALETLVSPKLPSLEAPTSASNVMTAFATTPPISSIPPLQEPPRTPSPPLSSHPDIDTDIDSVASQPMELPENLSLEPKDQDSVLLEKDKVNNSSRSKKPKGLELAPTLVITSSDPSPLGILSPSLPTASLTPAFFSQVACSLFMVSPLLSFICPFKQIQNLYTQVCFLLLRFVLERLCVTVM
The conditions noted are these: protein: recombinant; tags: N-terminal GST; dsDNA, one strand shown. In short, it runs like this: as §1

The target in another test is T4, ETV2 (Homo sapiens, UniProt O00321 1-342).
T4 sequence: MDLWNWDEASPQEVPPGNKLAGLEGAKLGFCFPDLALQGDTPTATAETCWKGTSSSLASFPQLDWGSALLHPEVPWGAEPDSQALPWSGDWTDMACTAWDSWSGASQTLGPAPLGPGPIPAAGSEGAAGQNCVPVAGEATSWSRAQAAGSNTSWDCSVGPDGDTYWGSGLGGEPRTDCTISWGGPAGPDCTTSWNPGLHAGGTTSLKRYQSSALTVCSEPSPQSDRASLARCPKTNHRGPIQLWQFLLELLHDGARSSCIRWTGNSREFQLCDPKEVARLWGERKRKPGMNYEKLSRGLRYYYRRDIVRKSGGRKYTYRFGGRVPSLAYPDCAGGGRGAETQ
The conditions noted are these: protein: recombinant; tags: N-terminal GST; dsDNA, one strand shown. In outline:
as §1

A further test concerns the target T5, ELF3 (Homo sapiens, UniProt P78545 1-371).
T5 sequence: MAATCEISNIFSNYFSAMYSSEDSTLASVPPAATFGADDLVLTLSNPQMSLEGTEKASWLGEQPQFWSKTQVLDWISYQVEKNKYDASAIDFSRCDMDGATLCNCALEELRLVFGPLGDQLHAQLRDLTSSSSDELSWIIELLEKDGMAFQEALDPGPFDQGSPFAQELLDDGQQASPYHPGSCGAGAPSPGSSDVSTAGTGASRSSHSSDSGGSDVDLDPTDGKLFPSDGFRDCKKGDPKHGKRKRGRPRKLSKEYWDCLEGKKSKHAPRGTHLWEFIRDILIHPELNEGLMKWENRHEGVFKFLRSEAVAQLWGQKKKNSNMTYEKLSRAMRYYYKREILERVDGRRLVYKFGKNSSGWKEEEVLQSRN
The conditions noted are these: protein: recombinant; tags: N-terminal GST; dsDNA, one strand shown. In outline:
as §1

Another test deals with CRX (Homo sapiens, UniProt O43186 1-299). The conditions noted are these: protein: recombinant; tags: N-terminal GST; dsDNA, one strand shown. In outline:
as §1

Another test concerns the target ETV1 (Homo sapiens, UniProt P50549 1-477). The conditions noted are these: protein: recombinant; tags: N-terminal GST; dsDNA, one strand shown. In short, it runs like this: as §1
The target of another test is T6, ERF (Homo sapiens, UniProt P50548 1-548).
T6 sequence: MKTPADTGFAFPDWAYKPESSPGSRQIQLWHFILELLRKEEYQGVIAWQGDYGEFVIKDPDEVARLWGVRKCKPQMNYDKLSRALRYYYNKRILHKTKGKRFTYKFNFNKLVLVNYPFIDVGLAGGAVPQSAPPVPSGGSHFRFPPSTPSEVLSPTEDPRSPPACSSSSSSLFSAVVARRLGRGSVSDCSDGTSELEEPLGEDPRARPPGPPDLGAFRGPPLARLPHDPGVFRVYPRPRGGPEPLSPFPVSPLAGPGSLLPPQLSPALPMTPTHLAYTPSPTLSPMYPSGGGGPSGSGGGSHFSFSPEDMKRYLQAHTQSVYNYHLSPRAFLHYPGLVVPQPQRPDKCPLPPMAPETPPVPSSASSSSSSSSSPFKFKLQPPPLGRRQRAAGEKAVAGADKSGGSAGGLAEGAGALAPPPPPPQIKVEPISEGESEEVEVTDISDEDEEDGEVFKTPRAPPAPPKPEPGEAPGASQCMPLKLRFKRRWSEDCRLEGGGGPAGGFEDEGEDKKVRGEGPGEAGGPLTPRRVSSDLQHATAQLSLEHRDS
The conditions noted are these: protein: recombinant; tags: N-terminal GST; dsDNA, one strand shown. In short, it runs like this: as §1

In another test the target is T7, ETV3L (Homo sapiens, UniProt Q6ZN32 1-361).
T7 sequence: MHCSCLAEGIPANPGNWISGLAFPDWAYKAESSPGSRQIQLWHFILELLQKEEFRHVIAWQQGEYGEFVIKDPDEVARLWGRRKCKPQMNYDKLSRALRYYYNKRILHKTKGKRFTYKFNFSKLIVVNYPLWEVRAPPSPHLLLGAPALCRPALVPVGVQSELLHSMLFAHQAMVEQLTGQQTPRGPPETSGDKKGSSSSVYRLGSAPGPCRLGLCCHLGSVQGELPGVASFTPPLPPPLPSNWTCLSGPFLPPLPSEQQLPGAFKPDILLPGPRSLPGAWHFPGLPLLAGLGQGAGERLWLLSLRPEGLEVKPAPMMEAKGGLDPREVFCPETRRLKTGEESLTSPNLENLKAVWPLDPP
The conditions noted are these: protein: recombinant; tags: N-terminal GST; dsDNA, one strand shown. In outline:
as §1

The target in another test is T8, ETS2 (Homo sapiens, UniProt P15036 1-469).
T8 sequence: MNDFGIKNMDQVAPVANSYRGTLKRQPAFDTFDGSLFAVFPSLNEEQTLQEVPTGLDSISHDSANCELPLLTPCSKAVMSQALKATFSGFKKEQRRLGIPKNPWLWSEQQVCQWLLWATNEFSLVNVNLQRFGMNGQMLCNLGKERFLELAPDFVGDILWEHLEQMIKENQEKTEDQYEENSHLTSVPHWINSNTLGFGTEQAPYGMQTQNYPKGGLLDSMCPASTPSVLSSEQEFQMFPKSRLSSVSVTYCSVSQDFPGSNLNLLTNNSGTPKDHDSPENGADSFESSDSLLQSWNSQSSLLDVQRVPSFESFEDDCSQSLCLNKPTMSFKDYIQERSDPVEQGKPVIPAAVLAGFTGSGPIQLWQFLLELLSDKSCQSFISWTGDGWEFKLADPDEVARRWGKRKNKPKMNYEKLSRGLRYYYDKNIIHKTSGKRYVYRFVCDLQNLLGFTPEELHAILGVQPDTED
The conditions noted are these: protein: recombinant; tags: N-terminal GST; dsDNA, one strand shown. In outline: as §1

A further test concerns the target T9, SPDEF (Homo sapiens, UniProt O95238 1-335).
T9 sequence: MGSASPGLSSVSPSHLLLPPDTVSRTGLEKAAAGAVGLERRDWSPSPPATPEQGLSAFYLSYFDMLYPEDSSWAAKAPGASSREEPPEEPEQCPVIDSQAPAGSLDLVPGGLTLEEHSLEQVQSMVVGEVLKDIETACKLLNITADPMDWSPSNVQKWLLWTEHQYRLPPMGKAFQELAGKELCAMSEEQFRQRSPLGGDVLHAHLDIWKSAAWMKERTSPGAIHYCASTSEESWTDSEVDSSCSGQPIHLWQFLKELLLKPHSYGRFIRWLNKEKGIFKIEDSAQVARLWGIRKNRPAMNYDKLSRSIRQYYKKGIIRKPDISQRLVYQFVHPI
The conditions noted are these: protein: recombinant; tags: N-terminal GST; dsDNA, one strand shown. In short, it runs like this: as §1

In the next test the target is T10, ETV7 (Homo sapiens, UniProt Q9Y603 1-341).
T10 sequence: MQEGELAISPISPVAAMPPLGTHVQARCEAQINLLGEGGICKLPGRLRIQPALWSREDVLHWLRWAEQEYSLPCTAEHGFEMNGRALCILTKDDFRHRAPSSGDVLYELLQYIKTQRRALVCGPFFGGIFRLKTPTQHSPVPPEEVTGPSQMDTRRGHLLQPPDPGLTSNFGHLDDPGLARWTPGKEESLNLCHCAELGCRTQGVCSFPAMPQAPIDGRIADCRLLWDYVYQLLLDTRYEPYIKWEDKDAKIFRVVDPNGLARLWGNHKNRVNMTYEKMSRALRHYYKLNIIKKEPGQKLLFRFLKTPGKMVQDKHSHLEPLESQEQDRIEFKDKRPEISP
The conditions noted are these: protein: recombinant; tags: N-terminal GST; dsDNA, one strand shown. In short, it runs like this: as §1

Another test has as its target T11, ELF5 (Homo sapiens, UniProt Q9UKW6-2 1-255).
T11 sequence: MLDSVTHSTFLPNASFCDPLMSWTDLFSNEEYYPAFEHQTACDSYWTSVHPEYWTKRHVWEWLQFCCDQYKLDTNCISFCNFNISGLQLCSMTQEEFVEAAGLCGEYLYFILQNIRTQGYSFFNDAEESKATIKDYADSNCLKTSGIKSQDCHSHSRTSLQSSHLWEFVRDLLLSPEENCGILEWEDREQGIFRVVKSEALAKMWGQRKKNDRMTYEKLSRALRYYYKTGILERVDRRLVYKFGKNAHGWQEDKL
The conditions noted are these: protein: recombinant; tags: N-terminal GST; dsDNA, one strand shown. In short, it runs like this: as §1

A further test concerns the target T12, ETV3 (Homo sapiens, UniProt P41162-2 1-143).
T12 sequence: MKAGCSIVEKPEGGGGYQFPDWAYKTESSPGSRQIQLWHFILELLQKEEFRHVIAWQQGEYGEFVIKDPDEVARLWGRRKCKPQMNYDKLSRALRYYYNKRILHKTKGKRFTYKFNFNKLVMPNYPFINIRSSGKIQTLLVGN
The conditions noted are these: protein: recombinant; tags: N-terminal GST; dsDNA, one strand shown. In short, it runs like this:
as §1

The next test addresses ETV6 (Homo sapiens, UniProt P41212 1-452). The conditions noted are these: protein: recombinant; tags: N-terminal GST; dsDNA, one strand shown. In short, it runs like this: as §1

Chain of ETV1 (P50549 whole entry): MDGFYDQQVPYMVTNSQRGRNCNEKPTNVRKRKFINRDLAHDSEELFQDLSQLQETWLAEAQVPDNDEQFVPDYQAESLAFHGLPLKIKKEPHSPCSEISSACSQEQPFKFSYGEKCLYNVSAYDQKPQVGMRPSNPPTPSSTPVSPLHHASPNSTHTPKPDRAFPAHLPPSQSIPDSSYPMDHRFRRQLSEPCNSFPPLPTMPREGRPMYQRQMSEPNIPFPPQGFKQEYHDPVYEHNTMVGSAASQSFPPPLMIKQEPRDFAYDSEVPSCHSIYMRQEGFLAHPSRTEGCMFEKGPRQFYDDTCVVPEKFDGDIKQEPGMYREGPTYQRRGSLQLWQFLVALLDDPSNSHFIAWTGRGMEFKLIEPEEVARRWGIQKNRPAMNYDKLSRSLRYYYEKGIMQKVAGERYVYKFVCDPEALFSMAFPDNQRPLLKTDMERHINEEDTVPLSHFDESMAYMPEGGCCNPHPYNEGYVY
Chain of HSF1 (Q00613 whole entry): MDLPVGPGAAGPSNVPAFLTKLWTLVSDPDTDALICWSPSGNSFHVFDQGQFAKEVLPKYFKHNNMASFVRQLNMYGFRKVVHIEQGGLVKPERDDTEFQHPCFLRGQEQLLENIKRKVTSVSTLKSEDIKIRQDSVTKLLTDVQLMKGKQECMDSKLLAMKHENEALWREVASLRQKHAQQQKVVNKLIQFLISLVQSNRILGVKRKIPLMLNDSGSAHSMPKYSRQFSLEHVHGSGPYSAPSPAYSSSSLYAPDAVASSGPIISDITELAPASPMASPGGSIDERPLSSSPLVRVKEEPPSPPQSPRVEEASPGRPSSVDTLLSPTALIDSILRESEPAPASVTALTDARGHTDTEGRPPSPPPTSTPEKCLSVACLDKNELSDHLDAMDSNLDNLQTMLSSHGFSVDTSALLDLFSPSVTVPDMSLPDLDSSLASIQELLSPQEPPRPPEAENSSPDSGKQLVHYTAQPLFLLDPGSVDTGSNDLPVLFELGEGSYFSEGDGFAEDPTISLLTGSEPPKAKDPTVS
Chain of CRX (O43186 whole entry): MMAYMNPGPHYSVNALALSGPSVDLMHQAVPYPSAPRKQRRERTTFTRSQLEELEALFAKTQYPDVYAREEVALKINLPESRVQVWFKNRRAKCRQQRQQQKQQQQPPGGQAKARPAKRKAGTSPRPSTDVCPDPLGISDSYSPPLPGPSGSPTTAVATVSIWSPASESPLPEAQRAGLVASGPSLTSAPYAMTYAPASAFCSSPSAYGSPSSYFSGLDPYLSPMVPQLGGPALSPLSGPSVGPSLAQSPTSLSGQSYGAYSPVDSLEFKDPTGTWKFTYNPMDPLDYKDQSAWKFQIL
Chain of ETV6 (P41212 whole entry): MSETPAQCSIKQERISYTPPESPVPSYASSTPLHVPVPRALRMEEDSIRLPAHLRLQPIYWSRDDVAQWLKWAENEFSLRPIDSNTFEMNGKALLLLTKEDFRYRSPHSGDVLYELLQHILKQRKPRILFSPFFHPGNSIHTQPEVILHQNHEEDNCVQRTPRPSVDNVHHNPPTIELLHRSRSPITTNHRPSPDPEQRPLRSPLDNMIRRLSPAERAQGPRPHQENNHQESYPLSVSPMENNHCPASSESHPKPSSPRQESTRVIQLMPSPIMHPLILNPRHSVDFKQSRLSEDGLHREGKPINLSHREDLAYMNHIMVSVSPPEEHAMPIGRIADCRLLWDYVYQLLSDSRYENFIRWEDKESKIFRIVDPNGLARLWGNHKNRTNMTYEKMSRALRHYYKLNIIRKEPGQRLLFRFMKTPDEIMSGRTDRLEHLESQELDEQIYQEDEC

For TACCTC, the binding signal in the test with FEV is 1.22 fold enrichment (6-mer frequency, TF over GST control); in the test with ETV5, 1.14 fold enrichment (6-mer frequency, TF over GST control); in the test with HSF1, 1.07 fold enrichment (6-mer frequency, TF over GST control); in the test with SPIC, 1.4 fold enrichment (6-mer frequency, TF over GST control); in the test with ELF4, 1.21 fold enrichment (6-mer frequency, TF over GST control); with ELK4, 1.36 fold enrichment (6-mer frequency, TF over GST control). For the same sequence, the binding signal with ETV2 was 1.24 fold enrichment (6-mer frequency, TF over GST control); with ELF3 it was 1.27 fold enrichment (6-mer frequency, TF over GST control); with CRX, 1.19 fold enrichment (6-mer frequency, TF over GST control); with ETV1 it was 1.29 fold enrichment (6-mer frequency, TF over GST control); with ERF, 1.32 fold enrichment (6-mer frequency, TF over GST control); with ETV3L, 1.43 fold enrichment (6-mer frequency, TF over GST control). The binding signal with ETS2 is 1.26 fold enrichment (6-mer frequency, TF over GST control); with SPDEF it was 1.23 fold enrichment (6-mer frequency, TF over GST control); with ETV7, 1.19 fold enrichment (6-mer frequency, TF over GST control); with ELF5, 1.29 fold enrichment (6-mer frequency, TF over GST control); in the test with ETV3 it was 1.25 fold enrichment (6-mer frequency, TF over GST control); with ETV6 it was 1.11 fold enrichment (6-mer frequency, TF over GST control).

The record behind these values is publication PMC7862700, “An all-to-all approach to the identification of sequence-specific readers for epigenetic DNA modifications on cytosine”.
